Measurements from PubChem BioAssay AID1159580 (chemical genetic matrix, 2015).
“And” between values parts separate entries of the source, which are not always exact repeats. Equal values may be shown once. In all, about 5,500 compounds went through this assay and about 2,000 (36%) were called active. Inconclusive results (about 18%) are left out. Cut-off read from the data, not from the text of the source: active = normalized growth mostly below about 0.91 (no sharp cut-off); inconclusive = no clear call, values can overlap the other calls; inactive = mostly above about 0.92. This is one part of the list.

Assay: chemical genetic growth profiling, strain panel (AID 1159580);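 note: tested at 20 µM; growth read once vehicle control cultures reached saturation at 30 °C; 1 = growth at the plate median or of vehicle wells; lower values mean less growth of the strain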
Conditions: S. cerevisiae deletion strains, growth OD

Measured: normalized growth

CO[C@@]1(NC(=O)CSCC#N)C(=O)N2C(C(=O)O)=C(CSc3nnnn3C)CSC21 (stereo partly specified)
inactive: locus YAL013W, strain DEP1, hits give low values 1.01 | locus YAL021C, strain ccr4, hits give low values 0.941 | locus YAL026C, strain drs2, hits give low values 0.985 | locus YAL030W, strain snc1, hits give low values 0.988 | locus YBL061C, strain skt5, hits give low values 0.985 | locus YBR009C, strain hhf1, hits give low values 0.988 | locus YBR021W, strain FUR4, hits give low values 1 | locus YBR023C, strain chs3, hits give low values 0.994 | locus YBR171W, strain sec66, hits give low values 0.997 | locus YBR229C, strain ROT2, hits give low values 1.01 | locus YBR231C, strain swc5, hits give low values 0.981 | locus YBR279W, strain paf1, hits give low values 0.981 | locus YCL011C, strain gbp2, hits give low values 0.993 | locus YCL016C, strain dcc1, hits give low values 0.975 | locus YCL029C, strain bik1, hits give low values 1.03 | locus YCL069W, strain vba3, hits give low values 0.986 | locus YCR088W, strain abp1, hits give low values 0.996 | locus YDL005C, strain med2, hits give low values 0.909 | locus YDL035C, strain GPR1, hits give low values 1.02 | locus YDL040C, strain nat1, hits give low values 0.988 | locus YDL074C, strain BRE1, hits give low values 1.03 | locus YDL101C, strain DUN1, hits give low values 1.01 | locus YDL134C, strain PPH21, hits give low values 1.01 | locus YDL185W, strain tfp1, hits give low values 1.03 | locus YDL192W, strain arf1, hits give low values 1.04 | locus YDR001C, strain nth1, hits give low values 1 | locus YDR069C, strain doa4, hits give low values 0.973 | locus YDR101C, strain arx1, hits give low values 1.03 | locus YDR137W, strain rgp1, hits give low values 0.948 | locus YDR150W, strain NUM1, hits give low values 1.01 | locus YDR159W, strain sac3, hits give low values 0.927 | locus YDR162C, strain NBP2, hits give low values 1.04 | locus YDR195W, strain ref2 1 | locus YDR297W, strain sur2, hits give low values 1 | locus YDR318W, strain mcm21, hits give low values 1.03 | locus YDR334W, strain swr1, hits give low values 1 | locus YDR335W, strain msn5, hits give low values 0.99 | locus YDR388W, hits give low values 1.02 | locus YDR392W, strain spt3, hits give low values 0.878 | locus YDR502C, strain sam2, hits give low values 1.03 | locus YEL003W, strain gim4, hits give low values 1 | locus YEL037C, strain rad23, hits give low values 1 | locus YEL061C, strain CIN8 (second series), hits give low values 1.01 | locus YEL061C, strain CIN8, hits give low values 1.01 | locus YER015W, strain faa2, hits give low values 0.982 | locus YER016W, strain bim1, hits give low values 0.968 | locus YER110C, hits give low values 1.04 | locus YER111C, strain swi4, hits give low values 0.982 | locus YER155C, strain BEM2 (second series), hits give low values 0.968 | locus YER155C, strain BEM2, hits give low values 1.01 | locus YER167W, strain BCK2, hits give low values 1.02 | locus YFR010W, strain ubp6, hits give low values 1 | locus YGL078C, strain dbp3, hits give low values 1.03 | locus YGL086W, strain mad1, hits give low values 1.02 | locus YGL167C, strain pmr1, hits give low values 0.984 | locus YGL173C, strain kem1, hits give low values 0.97 | locus YGL227W, strain vid30, hits give low values 1.01 | locus YGL240W, strain doc1, hits give low values 0.959 | locus YGL248W, strain PDE1, hits give low values 1.01 | locus YGL253W, strain hxk2, hits give low values 0.998 | locus YGR078C, strain PAC10, hits give low values 1.01 | locus YGR135W, strain pre9, hits give low values 1.01 | locus YGR229C, strain SMI1, hits give low values 1.02 | locus YGR252W, strain gcn5, hits give low values 1.07 | locus YHR013C, strain ard1, hits give low values 0.964 | locus YHR027C, strain rpn1, hits give low values 0.98 | locus YHR030C, strain SLT2, hits give low values 1.01 and 0.983 | locus YHR079C, strain IRE1 (second series), hits give low values 1.02 | locus YHR079C, strain IRE1, hits give low values 0.986 | locus YHR094C, strain hxt1, hits give low values 1.03 | locus YHR129C, strain ARP1, hits give low values 1.01 | locus YHR142W, strain chs7, hits give low values 1.01 | locus YHR200W, strain rpn10, hits give low values 1.04 | locus YIL066C, strain RNR3, hits give low values 1.03 | locus YIL073C, strain SPO22, hits give low values 1.13 | locus YIL125W, strain kgd1, hits give low values 1.03 | locus YIR030C, strain dcg1, hits give low values 1.03 | locus YJL092W, strain hpr5, hits give low values 1 | locus YJL095W, strain BCK1 (second series), hits give low values 0.979 | locus YJL095W, strain BCK1, hits give low values 1.01 and 0.98 | locus YJL115W, strain asf1, hits give low values 0.984 | locus YJL129C, strain trk1, hits give low values 0.99 | locus YJL134W, strain LCB3, hits give low values 1 | locus YJL154C, strain vps35, hits give low values 1 | locus YJL164C, strain tpk1, hits give low values 0.973 | locus YJL166W, strain qcr8, hits give low values 0.978 | locus YJL168C, strain set2, hits give low values 1.04 | locus YJL187C, strain SWE1 (second series), hits give low values 1.01 | locus YJL187C, strain SWE1, hits give low values 0.985 | locus YJR043C, strain POL32, hits give low values 1.01 | locus YJR066W, strain TOR1, hits give low values 0.942
